In PubChem BioAssay AID1276 (Columbia University Molecular Screening Center, 2008):
The whole screen tested about 190,000 compounds, of which about 2,000 (1.1%) were called active.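 How the source made its calls: active means activation above a set limit, based on mean plus 3 SD of controls (cut at about 140% in these data); inconclusive means one replicate above the limit, the other below; inactive means the rest.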 The full list was thinned out, with actives kept by preference.

Assay: APP 5'UTR reporter signal increase – luciferase, SH-SY5Y cells, primary screen (AID 1276)
Conditions: SH-SY5Y APP 5'UTR luciferase reporter, luminescence; at 2 µM; active compounds read high; zero percent = DMSO vehicle wells

| Structure (SMILES) | activation |
| --- | --- |
| Cc1cccc(NC(=O)/C=C/c2ccc3c(c2)OCO3)n1 | 118% (inactive) |
| Cc1ccnc(NC(=O)c2ccc(NC(=O)c3ccco3)cc2)c1 | 79.3% (inactive) |
| NS(=O)(=O)c1ccc(Nc2nc(-c3ccccc3)cs2)cc1 | 52.2% (inactive) |
| Cc1ccc(C(=O)OCc2nc(N)nc(Nc3ccccc3C)n2)cc1 | -2.39% (inactive) |
| O=C(CSC(=S)N1CCOCC1)c1ccccc1 | 139% (active) |
| CN(C)CCN=c1cc(-c2ccccc2)oc2ccc(Cl)cc12 | 158% (active) |
| Nc1nc(-c2sc3nc4c(cc3c2N)CCCC4)nc(N2CCOCC2)n1 | 45.3% (inactive) |
| CCCNS(=O)(=O)c1ccc(CCC(=O)N2CCCC2)cc1 | 4.45% (inactive) |
| O=C(Cc1ccc(-c2ccccc2)cc1)NC(c1ccccc1)c1ccccc1 | 12.7% (inactive) |
| Cn1nnc2cc(C(=O)NCCC3=CCCCC3)ccc21 | 174% (active) |
| O=C(COC(=O)CNS(=O)(=O)c1ccccc1)NC12CC3CC(CC(C3)C1)C2 | 0.34% (inactive) |
| CCOC(=O)CN/C=C(\C#N)c1ccc(F)cc1 | 29.2% (inactive) |
| COc1ccc(Nc2ncc(F)c(N3CCOCC3)n2)cc1 | 153% (active) |
| C/C(=N/NC(=O)CCc1ccccc1)c1ccco1 | 10.2% (inactive) |
| COc1ccc(S(=O)(=O)N(C)C)cc1NC(=O)CSc1ncccn1 | -3.15% (inactive) |
| O=C(O)c1cccc(N2C(=O)Nc3ccccc3N2O)c1 | 27.8% (inactive) |
| O=C(O)CSCc1nc2ccccc2s1 | -3.48% (inactive) |
| COc1cc(NC(=O)c2cccs2)ccc1NC(=O)c1ccccc1Cl | 37.2% (inactive) |
| CCCCCOc1ccc(/C=C/C(=O)NCCc2nc3ccccc3[nH]2)cc1OC | -0.79% (inactive) |
| COc1ccc(OC)c(/C=C/C(=O)OCC(=O)Nc2ccc3c(c2)OCCO3)c1 | -19.2% (inactive) |
| CCOC(=O)CSC1=N/C(=C/c2ccc(-n3cncn3)cc2)C(=O)N1C(C)=O | -12% (inactive) |
| O=C(Nc1ccccc1)Nc1nc2ccccc2s1 | 212% (active) |
| O=C1C2C3C=CC(C3)C2C(=O)N1c1ccc(-c2nc3ccccc3c(=O)o2)cc1 (stereo not given) | 3.88% (inactive) |
| CCN(CC)CCn1c(/N=C/c2cc(Br)ccc2O)nc2ccccc21 | -4.24% (inactive) |

| Structure (SMILES) | activation |
| --- | --- |
| Cc1cc(C)c2nc(SCC(=O)N(C)C3CCS(=O)(=O)C3)cc(C)c2c1 (stereo not given) | 11.6% (inactive) |
| O=C(Nc1cccc(-c2nc3ncccc3o2)c1)c1ccco1 | -10.6% (inactive) |
| c1csc(-c2nc(-c3ccncc3)no2)c1 | 55.4% (inactive) |
| O=C(NNC(=O)c1cc2c(s1)CCCC2)c1ccccc1 | 43.3% (inactive) |
| O=S(=O)(Nc1ccccn1)c1cccc(S(=O)(=O)c2ccc(Cl)cc2)c1 | 8.9% (inactive) |
| CCOc1ccc2nc(Nc3nc4ccc(NC(C)=O)cc4s3)sc2c1 | -5.77% (inactive) |
| O=C(C1CCCO1)N(c1ccc(F)cc1)C1C=CS(=O)(=O)C1 (stereo not given) | 5.93% (inactive) |
| O=C(c1cnn(-c2ccc(Cl)cc2)c1)c1ccccc1O | 177% (active) |
| COc1ccc(-n2nnnc2SCC(=O)Nc2ccccc2)cc1 | 6.08% (inactive) |
| Cc1nn2cc(-c3ccc(Cl)cc3)cnc2c1Br | 208% (active) |
| COc1cccc(-c2nc(S(=O)(=O)c3ccccc3)c(N3CCOCC3)o2)c1 | 10.7% (inactive) |
| Cc1cccc(OC(=O)c2sc3ncn(C)c(=O)c3c2C)c1 | 62.6% (inactive) |
| Cc1ccc(NC(=O)CSc2nc(CSc3ccc(C)cc3)cc(=O)[nH]2)cc1 | 7.62% (inactive) |
| Cc1cc(C)nc(Nc2cc([N+](=O)[O-])ccc2C)n1 | -6.89% (inactive) |
| O=C(/C=C/c1ccccc1)c1ccoc1 | 0.93% (inactive) |
| O=C(CC1SCCNC1=O)Nc1ccc(Cl)c(Cl)c1 (stereo not given) | -7.34% (inactive) |
| COC(=O)c1sc(NC(=O)c2ccc(OC)cc2OC)nc1C | 137% (active) |
| COCc1nnc(NC(=O)c2ccc3c(c2)OCO3)s1 | 61.2% (inactive) |
| COCCNC(=O)c1ccc(N2CCC3(CC2)OCCO3)c([N+](=O)[O-])c1 | 5.47% (inactive) |
| COc1ccc(/C=C/C(=O)Nc2ccc3c(c2)OCCO3)cc1OC | -0.48% (inactive) |
| CC(C)C(=O)Nc1cccc(C(=O)Nc2ccc3c(c2)OCO3)c1 | 138% (active) |
| C/C(=C\C(=O)c1ccccc1)Nc1cccc(O)c1 | 33.4% (inactive) |
| COc1cc(NC(=O)CN(C)S(=O)(=O)c2ccc3nc(C)sc3c2)cc(OC)c1 | 17.7% (inactive) |
| COc1ccccc1Oc1ccc(N/C=C2/CCCC2=O)cc1 | 17.2% (inactive) |

| Structure (SMILES) | activation |
| --- | --- |
| CCCCN(C(=O)COc1ccc(NC(C)=O)cc1)C1CCS(=O)(=O)C1 (stereo not given) | 6.89% (inactive) |
| COc1ccc(-c2noc(-c3ccc(C)cc3)n2)cc1 | 38.2% (inactive) |
| CC(C)n1c(O)c(N=Nc2ccccn2)c2ccccc21 | 3.63% (inactive) |
| Cc1cc(C(=O)COC(=O)C2CC2)c(C)n1-c1ccc(F)cc1 | 145% (active) |
| CCc1ccc2oc(-c3ccc(N)cc3)nc2c1 | 141% (active) |
| CC(C)CNC(=S)NC(=O)c1ccc(Cl)cc1 | 37.3% (inactive) |
| COc1cccc(C(=O)Nc2nc3ccc(S(C)(=O)=O)cc3s2)c1 | 61.6% (inactive) |
| O=C(NCc1nnc(SCC(=O)N2CCC(Cc3ccccc3)CC2)o1)c1ccco1 | -6.49% (inactive) |
| O=C(O)Cc1sc(-c2ccc(C(=O)O)cc2)nc1-c1ccccc1 | 19.5% (inactive) |
| COc1ccc(-c2csc(Nc3ccccn3)n2)cc1 | 205% (active) |
| CC1CCCC(C)N1/N=C/c1ccccc1OC(F)F (stereo not given) | 5.03% (inactive) |
| CCC(=O)NC(=Nc1nc2ccccc2s1)NC(=O)CC | 147% (active) |
| O=C(NC1CCCC1)c1ccc(Br)s1 | -4.11% (inactive) |
| CSc1ncccc1C(=O)Nc1nc2ccc(F)cc2s1 | 52.4% (inactive) |
| COC(=O)c1ccc(/C=N/N2C(C)CCCC2C)cc1 (stereo not given) | 53% (inactive) |
| COC(c1ccccc1)c1nnc(CCC(=O)N2CCN(CCOc3ccccc3)CC2)o1 (stereo not given) | -7.19% (inactive) |
| CCc1ccc(NC(=O)N2CCN(c3ccccc3)CC2)cc1 | 1.57% (inactive) |
| CCCCSc1nnc(-c2ccc(C)cc2)o1 | 115% (inactive) |
| Cc1nn(-c2ccccc2)c2c1C(c1cccc([N+](=O)[O-])c1)N(c1ccccc1)C(=O)N2 (stereo not given) | 11.7% (inactive) |
| CNC(=S)N1N=C(c2ccccc2)CC1c1ccc(Br)cc1 (stereo not given) | 16.3% (inactive) |
| Cc1ccnc(NC(=O)c2ccoc2C)c1 | 33.5% (inactive) |
| CCOC(=O)c1cc2c(=O)[nH]c(C(Cl)(Cl)Cl)nc2o1 | 5.69% (inactive) |
